Consider 94 molecules from PubChem BioAssay AID1903 (Southern Research Specialized Biocontainment Screening …, 2009).

Where “and” joins values, the source holds several entries; their conditions need not be identical. Equal entries are not always repeated. Among all 310,000 compounds or so, about 1,200 (0.39%) were called active. These entries were drawn from the full list. Measured potencies and affinities stand elsewhere. Unmarked numbers belong to inactive results. No rule for the calls is given here.

Usually inhibition stands for the drop in the measured response relative to a control, in per cent.

In the test the target is Large T antigen (Simian virus 40) (UniProt P03070). Description: SV40 large T antigen inhibitors, biochemical (AID 1903). Conditions: SV40 large T antigen ATPase/helicase inhibition assay; at 20 µM; stronger effect = higher value.
Sequence of Large T antigen (Simian virus 40) (P03070 whole entry, looked up): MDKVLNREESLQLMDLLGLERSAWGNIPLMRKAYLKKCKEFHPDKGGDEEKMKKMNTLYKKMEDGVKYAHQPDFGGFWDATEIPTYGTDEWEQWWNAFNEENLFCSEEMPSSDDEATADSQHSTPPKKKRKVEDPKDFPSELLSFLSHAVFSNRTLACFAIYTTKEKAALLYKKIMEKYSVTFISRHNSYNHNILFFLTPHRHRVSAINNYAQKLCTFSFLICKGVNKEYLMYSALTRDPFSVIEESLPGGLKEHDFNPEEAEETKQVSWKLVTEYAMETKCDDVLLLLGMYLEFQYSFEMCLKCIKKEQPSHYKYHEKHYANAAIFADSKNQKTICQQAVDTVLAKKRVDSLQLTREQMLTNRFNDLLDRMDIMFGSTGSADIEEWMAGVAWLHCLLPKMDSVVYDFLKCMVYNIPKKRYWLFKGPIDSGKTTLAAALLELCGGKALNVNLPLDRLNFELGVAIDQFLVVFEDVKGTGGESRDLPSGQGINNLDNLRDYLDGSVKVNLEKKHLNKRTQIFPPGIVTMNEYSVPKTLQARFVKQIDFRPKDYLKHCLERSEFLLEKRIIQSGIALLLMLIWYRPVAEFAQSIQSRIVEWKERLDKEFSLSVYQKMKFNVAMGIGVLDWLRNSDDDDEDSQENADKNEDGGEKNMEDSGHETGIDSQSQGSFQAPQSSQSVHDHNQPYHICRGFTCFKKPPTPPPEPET
On to `O=C(O)c1cccc(O)c1O`, for which the inhibition was 13%.
Regarding `Nc1ccc(N)c(C(=O)O)c1`, the inhibition is 12.3%.
Turning to `Nc1ccc(C(=O)O)c(O)c1`, the inhibition was 2.41% and 26.8% and 24.4%.
As for `O=C(O)c1ccccc1O`, the figure is 13.6%; as for `O=C(OCc1nnc(-c2ccccc2)o1)C1CC(=O)N(c2ccccc2)C1` (centres undefined), 4.63%.
In the case of `COc1ccc(CCNCC(=O)Nc2ccccc2C(F)(F)F)cc1` it was 4.81%; in that of `CCCCc1nnc(NC(=O)C2CCN(c3ncnc4sc(C)c(C)c34)CC2)s1`, 6.43%.
For the molecule `Cc1ccc(-n2nc3c(=O)n(CC(=O)NCc4ccccc4Cl)nc(C)c3c2C)cc1`, the inhibition is 10.3%.
As for `CCOC(=O)C1=C(O)/C(=C\c2cc(C)n(-c3ccccc3F)c2C)N=C1C`, the figure is 5.39%; as for `O=C(NCc1cccs1)C1CCCN1C(=O)Nc1ccc(F)cc1` (centres undefined), 12.8%; as for `O=C(c1ccc(S(=O)(=O)Nc2ccccc2)cc1)N1CCCC(C(F)(F)F)C1` (centres undefined), 11.1%.
For the molecule `CCNC(=O)O/N=C(\C)c1sc(-c2ccc(Cl)cc2)nc1C`, the inhibition is 1.49%.
As for `CN=C1S/C(=C\c2ccc(O)c(Br)c2)C(=O)N1C`, the figure is 28.8%; as for `CN=C1S/C(=C\c2ccc(OCC(=O)OC)c(OC)c2)C(=O)N1C`, 3.67%; as for `COc1cc(/C=C2/SC(=S)N(c3c(C)n(C)n(-c4ccccc4)c3=O)C2=O)ccc1O`, 27%.
In the case of `CCOc1cc(/C=C2/NC(=O)N(CC(=O)OC)C2=O)ccc1OC` it was 31.1%; in that of `COc1cc(/C=C2/C(=O)CNC2=O)ccc1O`, 37.6%.
As for `COc1cc(/C=C2\CCC/C(=C\c3ccc(O)c(OC)c3)C2=O)ccc1O`, the figure is 9.57%.
On to `CCOc1cc(/C=C2/NC(=O)N(CC(=O)Nc3cccc(C)c3)C2=O)ccc1O`, for which the inhibition was 12.6%.
As for `CCOc1cccc(/C=C2\NC(=S)N(c3ccccc3)C2=O)c1O`, the figure is 18.7%; as for `O=C(O)C1CC(=O)N(Cc2ccc(F)cc2)C1` (centres undefined), 0.55%.
As for `COc1ccc(NC(=O)CCNC(C)=O)cc1NS(=O)(=O)c1ccc(F)cc1`, the figure is 3.53%; as for `CCc1ccccc1NC(=O)CNC(=O)CCc1nc2sc3c(c2c(=O)[nH]1)CCCC3`, 24.8%.
In the case of `Cc1cccc(C)c1N=Nc1c(C)cc(O)cc1C` it was 12.6%; in that of `Cc1ccccc1C1N(c2nccs2)C(=O)C2CCCN21` (centres undefined), 12.4%.
With `CCN(c1ccccc1)S(=O)(=O)c1cc(CN2C(=O)c3cccnc3C2=O)ccc1OC`, the inhibition was 13.8%.
`Cc1ccc(CNC(=O)/C=C/c2ccc(S(=O)(=O)N3CCOCC3)cc2)cc1`: the inhibition is 3.26%.
As for `NS(=O)(=O)c1cc(C(=O)OCC(=O)c2ccccc2)c(Cl)cc1Cl`, the figure is 2.42%; as for `NCCCC[C@H](NC(=O)C1CCNCC1)c1nnc([C@@H](N)Cc2ccc(O)cc2)o1`, 2.89%; as for `COC(=O)C1=C(C)N(CCc2ccccc2)C(=O)/C1=C\c1ccco1`, 10.5%.
As for `COc1cc(C=C2C(=O)c3ccccc3C2=O)cc(OC)c1OC`, the figure is 6.63%.
In the case of `COc1cc(/C=C2\NC(=S)N(C)C2=O)ccc1OCc1ccccc1F` it was 15.8%; in that of `COc1cc(/C=C2/SC(=Nc3ccc(O)cc3)NC2=O)ccc1O`, 37.7%.
For `COc1ccc(N=C2NC(=O)/C(=C/c3ccc(O)c(OC)c3)S2)cc1`, the inhibition was 28.3%.
In the case of `O=C1N/C(=C/c2ccco2)C(=O)N1Cc1ccccc1F` it was 11.4%; in that of `COc1ccc(C=C2C(=O)c3ccccc3C2=O)cc1O`, 36.2%.
As to `COc1cc(/C=C2\C(=O)N(C)C(=S)N2C)ccc1O`, the inhibition was 17.2%.
In the case of `Cc1ccc(NC(=O)C2CCCN(c3nccc(C)n3)C2)c(C)c1` (centres undefined) it was 4.92%; in that of `Cc1sc2nc(CSCC(=O)Nc3c(F)cccc3F)[nH]c(=O)c2c1C`, 6.91%.
With `COc1ccc(C(=O)Nn2c(C)nc3ccccc3c2=O)cc1OC`, the inhibition is -1.86%.
As for `Cc1ccc(NC(=O)CSc2ccc3nnc(CCNC(=O)c4ccccc4)n3n2)c(C)c1`, the inhibition is 9.38%.
As for `O=C(c1ccccc1F)N1CCN(C2CCC(c3ccccc3)CC2)CC1` (centres undefined), the inhibition is 18.6%.
As for `CC(C)(C)C(=O)NC(=O)Nc1ccccc1C(F)(F)F`, the figure is 2.7%; as for `COC(=O)c1ccc(NC(=O)C2CCCN(S(C)(=O)=O)C2)cc1` (centres undefined), 3.57%.
`C=CCCN(C1CCCC1)S(=O)(=O)c1ccccc1Br`: the inhibition was 10.4%.
In the case of `O=C(Nc1nc2ccc(Cl)cc2s1)[C@@H]1CCCN1C(=O)c1cccs1` it was -3.98%.
Turning to `Cc1c(N2C(=O)/C(=C\c3cccc4ccccc34)SC2=S)c(=O)n(-c2ccccc2)n1C`, the inhibition is 9.9%.
As for `COC(=O)C1=C(C)N(Cc2ccc(C)cc2)C(=O)/C1=C\c1ccc(O)c(OC)c1`, the figure is 11.5%; as for `Cc1c(N2C(=O)/C(=C/c3ccccc3)SC2=S)c(=O)n(-c2ccccc2)n1C`, 14.5%; as for `CCOC(=O)C1=C(C)N(c2ccc(OC)cc2)C(=O)/C1=C\c1ccc(O)c(OCC)c1`, 28.2%.
As for `CCOC(=O)C1=C(C)N(c2ccc(C)cc2)C(=O)/C1=C\c1ccc(O)c(OC)c1`, the figure is 33.5%; as for `CCOc1cc(/C=C2\C(=O)N(CCc3ccc(OC)c(OC)c3)C(C)=C2C(=O)OC)ccc1O`, 22.8%.
As for `Cc1[nH]c(=O)[nH]c(=S)c1C(=O)Nc1ccc(Cl)c(Cl)c1`, the figure is -9.05%; as for `CC1(C(=O)O)CCC(C(=O)Nc2ccc(F)cc2)C1(C)C` (centres undefined), 17.4%; as for `O=C1c2ccccc2S(=O)(=O)N1CCOc1ccc(F)cc1`, 6.69%.
As to `CCOc1ccc(CCNC(=O)COC(=O)C2=NNC(=O)CC2)cc1OCC`, the inhibition is 12.5%.
In the case of `COc1ccc2c(c1)C1CC(C)(NC(=O)C1S(=O)(=O)c1ccc(F)cc1)O2` (centres undefined) it was 22.9%.
In the case of `CCOC(=O)c1ccccc1NC(=O)c1cccc2c1C(=O)N(C1CCN(C(=O)OCC)CC1)C2` it was 5.81% and 1.24%.
As for `COc1ccc(CN(CCN(C)C)c2ccccn2)cc1`, the figure is 11.2% and 4.35%; as for `CC[N+](C)(C)CCN(Cc1ccc(Cl)cc1)c1ccccn1`, 19.1%.
As for `O=c1[nH]cc(N(CCO)CCO)c(=O)[nH]1`, the inhibition was 15.6%.
As for `O=C(/C=C/c1ccccc1)OCC(=O)N1CCN(c2ccccc2)CC1`, the figure is 8.9%; as for `Cc1onc(C(=O)NCc2cccs2)c1[N+](=O)[O-]`, -0.94%.
As for `NC1=NC(=O)CC(C(=O)NCCc2ccccc2)S1` (centres undefined), the figure is 13.9%.
In the case of `N#CC(C(=O)Nc1ccc(Cl)cc1)=C1Nc2ccccc2N1` it was -0.845%; in that of `C/C(Nc1ccc(Cl)cc1)=C(/C#N)C(N)=O`, -6.59%.
With `CCc1cc(C(=O)c2ccccc2OC)c(N)s1`, the inhibition was 12.7%.
With `COC(=O)/C=C/c1ccc2c(c1)OCO2`, the inhibition was -5.42%.
In the case of `CCCCOC(=O)/C=C/c1ccc(OC(=O)OC)c(OC(=O)OC)c1` it was 15.3%; in that of `CCOc1ccc(NC(=S)N(Cc2ccc(Cl)cc2)Cc2ccco2)cc1`, 2.54%; in that of `O=C(CS(=O)(=O)Cc1ccccc1)N1CCc2ccccc2C1`, 9.06%.
For `O=C1N=C(N2CCN(c3ccccc3)CC2)S/C1=C/c1ccco1`, the inhibition is 12.4%.
As for `O=C1N=C(N2CCCC2C(=O)O)S/C1=C\c1ccco1` (centres undefined), the figure is 3.04%.
With `NN1C(=O)/C(=C\c2ccco2)SC1=S`, the inhibition was 45.2%.
As for `O=C1/C(=C\c2ccc(O)cc2)SC(=S)N1Cc1ccccc1`, the inhibition is 7.6%.
For `O=C(CN1C(=O)S/C(=C\c2ccc(O)cc2)C1=O)c1ccccc1`, the inhibition was 16.6%.
In the case of `O=C1N=C(N2CCN(c3ccccc3)CC2)S/C1=C\c1ccco1` it was 31.4%; in that of `CCCSC1=N/C(=C\C=C\c2ccco2)C(=O)S1`, 73%; in that of `Cc1ccc(N=C2NC(=O)/C(=C/C=C/c3ccco3)S2)cc1`, 21.2%.
In the case of `COc1ccccc1-c1noc(CCCC(=O)NC2CCCCC2)n1` it was 29.8%; in that of `Cc1cc(C=O)c(C)n1-c1ccc(N2CCOCC2)c([N+](=O)[O-])c1`, 5.88%; in that of `O=C(COC(=O)c1nc(Cl)ccc1Cl)NCCc1ccccc1`, -0.66%.
Consider `CCc1ccc(/C=C2/Sc3ccccc3N(CC(=O)NCC3CCCO3)C2=O)cc1` (centres undefined), for which the inhibition is 3.57%.
As to `Cc1ccc(NC(=O)N2CCC(C(=O)c3ccc(F)cc3)CC2)cc1`, the inhibition was 3.7%.
Take `CCOC(=O)Cn1c(=NC(=O)CN2C(=O)CCC2=O)sc2cc(S(N)(=O)=O)ccc21`: the inhibition is 11.6%.
For the molecule `COc1ccc(C(CNc2ccc(S(=O)(=O)N3CCCC3)cc2[N+](=O)[O-])N2CCCC2)cc1` (centres undefined), the inhibition was 0.85%.
In the case of `O=C(C1CCCN(Cc2ccccc2F)C1)N1CCCC1` (centres undefined) it was -1.92%; in that of `CC1CN(c2nc3c(c(=O)n(C)c(=O)n3C)n2Cc2c(Cl)cccc2Cl)CC(C)O1` (centres undefined), -0.38%.
With `CN(C)S(=O)(=O)c1cccc(NC(=O)COC(=O)COc2ccccc2[N+](=O)[O-])c1`, the inhibition was 8.43%.
Consider `CC(=O)C1=C(C)Nc2ncnn2C1c1cccc(Br)c1` (centres undefined), for which the inhibition is 4.82%.
As for `Cn1c(C(=O)NCCOc2ccccc2Cl)cc(=O)n(C)c1=O`, the figure is 3.15%; as for `COc1cc2c(cc1/C=C/C(=O)O)OC(C)C2` (centres undefined), -5.46%.
As for `CC(C)(O)[C@H]1Cc2cc3ccc(=O)oc3cc2O1`, the figure is -9.56%.
Consider `CCCc1ccc(S(=O)(=O)N/N=C\c2ccc3c(c2)OCO3)cc1`, for which the inhibition is 10.3%.
